Screens deposited in PubChem BioAssay by National Center for Advancing Translational Sciences (NCATS).
L3MBTL1 inh: inhibitors of human L3MBTL1; Q9Y468; AlphaScreen L3MBTL1–H3K9me1 peptide binding; Potency, µM (highest dose often 57.1 µM), without a hit: at the highest dose activity, negative = inhibition, usual class: inhibitors; actives 0.66% (n = 230,000); AID 485360; further: on the % scale 0 is the no-effect control and ±100 the full control effect; nearly all actives have a fitted effect of over 60% in size
Target sequence (Q9Y468 whole entry, looked up): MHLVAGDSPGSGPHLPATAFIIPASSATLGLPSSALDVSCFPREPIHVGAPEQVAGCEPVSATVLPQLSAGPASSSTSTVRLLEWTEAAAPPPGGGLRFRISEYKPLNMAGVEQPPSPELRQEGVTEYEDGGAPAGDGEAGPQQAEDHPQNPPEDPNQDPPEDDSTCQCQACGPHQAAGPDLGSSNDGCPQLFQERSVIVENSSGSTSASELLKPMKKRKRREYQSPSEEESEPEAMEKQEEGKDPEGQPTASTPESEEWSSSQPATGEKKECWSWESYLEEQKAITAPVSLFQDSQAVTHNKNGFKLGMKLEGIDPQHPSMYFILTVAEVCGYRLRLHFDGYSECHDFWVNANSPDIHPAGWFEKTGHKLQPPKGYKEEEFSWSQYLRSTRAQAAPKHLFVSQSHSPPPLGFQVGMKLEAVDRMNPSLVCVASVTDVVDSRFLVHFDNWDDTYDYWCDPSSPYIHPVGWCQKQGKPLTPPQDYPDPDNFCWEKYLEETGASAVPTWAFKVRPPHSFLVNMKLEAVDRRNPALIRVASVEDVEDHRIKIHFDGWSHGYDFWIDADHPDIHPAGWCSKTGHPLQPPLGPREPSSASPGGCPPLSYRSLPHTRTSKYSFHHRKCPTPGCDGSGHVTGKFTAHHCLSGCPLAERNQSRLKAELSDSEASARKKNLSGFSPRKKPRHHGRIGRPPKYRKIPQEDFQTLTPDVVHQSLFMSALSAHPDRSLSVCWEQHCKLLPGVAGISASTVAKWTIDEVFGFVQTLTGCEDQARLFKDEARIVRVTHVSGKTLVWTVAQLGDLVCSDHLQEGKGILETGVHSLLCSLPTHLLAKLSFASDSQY
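Read-out is AlphaScreen signal from streptavidin donor and nickel chelate acceptor beads (10 ug/mL final each) bridging L3MBTL1 (50 nM) and biotinylated K9-monomethylated H3(1-15) peptide (75 nM), after 30 min compound exposure at room temperature.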
G9a inh: G9a (human) methyltransferase inhibition; Q96KQ7; G9a H3K9 monomethylation, AlphaScreen, 2 h; Potency, µM (titrated, usually from 102 µM), for inactives: top-dose activity, negative = inhibition, most hits filed as inhibitors; actives 8.8% (n = 350,000); AID 504332; further: on the % scale 0 is the no-effect control and ±100 the full control effect; nearly all actives have a fitted effect of over 75% in size
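Chemiluminescent proximity detection of H3K9 monomethylation, read after 10 min bead incubation in the dark. Reaction: 20 nM G9a, 500 nM biotin-H3K9 peptide, 20 uM SAM cofactor, 2 h, room temperature, following 15 min enzyme-compound preincubation.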
HP1b chromo inh: HP1-beta chromodomain-methylated histone interaction inhibition; AlphaScreen HP1-beta / biotin-H3K9me3 peptide binding; actives 0.56% (n = 390,000); Potency, µM (series often up to 114 µM), for the others: at the top dose activity change, negative = inhibition, hits mostly inhibitors; P83916; further: nearly all actives have a fitted effect of over 70% in size
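Compound inhibition of the preformed complex between 50 nM HP1-beta and 50 nM biotinylated H3K9me3 peptide was read by AlphaScreen. Buffer was PBS pH 7.4 with 0.01% Tween-20. Incubations ran 30 min at room temperature, with 10 ug/mL donor/acceptor beads.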
Sfp PPTase inh: blocks B. subtilis Sfp PPTase activity; Potency, µM, without a hit: largest response in the series, negative = inhibition, usual class: inhibitors; Q9F4F7; Biochemical Sfp PPTase activity, qHTS; actives 3.5% (n = 310,000);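 further: the enzyme is Sfp with the accession as filed and its product quenches rhodamine fluorescence; 0% = enzyme reaction without inhibitor and -100% = no enzyme wells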
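Step 1, compound plus 15 nM Sfp-PPTase, 15 min, room temperature. Step 2, add rhodamine-CoA (5 uM) and BHQ-2-YbbR (12.5 uM). Step 3, read 525/598 nm fluorescence at 0 and 30 min.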
JMJD2A Tudor inh: inhibitors of human JMJD2A Tudor domain; O75164; AlphaScreen JMJD2A-Tudor / H3K4me3 peptide binding; actives 4.4% (n = 390,000); Potency, µM (top dose mostly 114 µM), inactives show at the top dose activity change, negative = inhibition, hits mostly inhibitors; further: on the % scale 0 is the no-effect control and ±100 the full control effect; nearly all actives have a fitted effect of over 50% in size
BAZ2B inh: inhibitors of human BAZ2B bromodomain; Potency, µM (series often up to 114 µM), for the others: top-dose activity change, negative = inhibition, most hits filed as inhibitors; actives 4.4% (n = 360,000); Q9UIF8; AID 504333; AlphaScreen BAZ2B-H3K14Ac peptide displacement; further: on the % scale 0 is the no-effect control and ±100 the full control effect; nearly all actives have a fitted effect of over 60% in size
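BAZ2B (50 nM) with biotin-H3(5-23)K14Ac peptide (50 nM) in PBS pH 7.4, 0.01% Tween-20, preformed 30 min, then compound 30 min at room temperature; top concentration 110uM. AlphaScreen streptavidin donor/nickel chelate acceptor beads (10 ug/mL final), 20 min dark, signal read.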
* = called active by the depositor; ? = inconclusive; · = not tested or not shown; ! = not active in a repeat; [ ] = remark or other dose. The list is not random: actives were taken first. Their share in the collection is about 12%. The call rests on the fitted dose curve; in most records, active means well fitted curve in the direction sought with a large enough effect; inconclusive means small, poorly fitted or top-dose-only effect, or another doubt; inactive means no such curve, though single readings can be large; an effect the other way counts as inactive or inconclusive. Potency means the concentration at half of the fitted maximal effect.

SMILES	L3MBTL1 inh	G9a inh	HP1b chromo inh	Sfp PPTase inh	JMJD2A Tudor inh	BAZ2B inh
O=C(Nc1nnc(S(=O)(=O)N2CCN(c3ccc(F)cc3)CC2)s1)c1ccc(Cl)cc1	·	-37%[59 µM]	28%	·	-14%	-20%
O=[N+]([O-])c1ccc2nc(SCc3cn4ccccc4n3)[nH]c2c1	0%	10µM*	18%	11%	-19%	2%
CN(C)/C=N/c1sc2c(c1C#N)CCCC2	-15%	50µM*	13%	45µM*	-32%	?
CSc1cccc(NC(=O)c2c(Cl)cnn2C)c1	·	-21%[59 µM]	9%	-13%	-16%	9%
CCOC(=O)Cc1ccc(NC(=O)Nc2cc3c(cc2N2CCCCC2)n(C)c(=O)n3C)cc1	·	-5%[59 µM]	10%	·	-30%	2%
CCCNC(=O)c1ccccc1SCc1c(C)noc1C	·	25µM*	53%	-11%	1%	79µM*
CCOc1ccc(Nc2cc(C)nc3nc(C)nn23)cc1	20%	89µM*	4%	-1%	-12%	0%
O=C(COc1ccc(F)cc1)Nc1ccccc1C(=O)OCc1cc(=O)n2ccsc2n1	·	-23%[59 µM]	56%	·	-25%	?
CCOC(=O)c1c(-c2ccc(C)s2)csc1NC(=O)c1ccco1	9%	-9%	·	13%	·	3%
COc1ccccc1N1CCN(C(=O)c2c(C)cc(=O)oc2C)CC1	·	-48%[12.7 µM]	31%	-10%	-4%	-30%
CC(C)(C)NC(=O)C(c1ccncc1)N(Cc1cccs1)C(=O)Cn1nnc(-c2ccc(F)cc2)n1 (centres undefined)	2%	4%[59 µM]	43%	3%	-23%	3%
CN(C)CCCC1Sc2ccccc2Sc2ccccc21 (centres undefined)	·	·	71µM*	·	20µM*	·
CC1C(C#N)=C(SCC(N)=O)NC2=C1C(=O)CC(C)(C)C2 (centres undefined)	·	-44%	3%	-18%	?	10%
COCCNC(=O)c1sc2nc3n(c(=O)c2c1C)CCC3	·	-3%[59 µM]	1%	·	-20%	-2%
Cc1sc2ncnc(Sc3ccccc3C(=O)Nc3ccccc3Cl)c2c1C	2%	3.5µM*	40%	?	7%	-10%
Cc1cccc(C(C)C)c1NC(=O)C1CN(S(=O)(=O)c2ccccc2)CCN1S(=O)(=O)c1ccccc1 (centres undefined)	1%	71µM*	31%	10%	-9%	-4%
CC(C)(C)C(=O)NC1CC(=O)N(c2ccc3c(c2)OCCO3)C1 (centres undefined)	·	8%[59 µM]	6%	·	-7%	-15%
O=C(COC(=O)c1ncc(Cl)c(Cl)c1Cl)Nc1ccc(Cl)cn1	-11%	45µM*	5%	·	-32%	-14%
Cc1ccc(C(=O)N/C(=C\c2cn(S(=O)(=O)N(C)C)c3ccccc23)C(=O)NCCCn2ccnc2)cc1	·	-6%	50µM*!	5%	?	?
CN(C)c1ccc(/C=C2/C[N+](C)(C)C/C(=C/c3ccc(N(C)C)cc3)C2=O)cc1	·	·	40µM*	·	40µM*	·
Cc1cc(C)c(-c2cc(NC(=O)COC(=O)c3ccc(C#N)cc3)n(-c3ccccc3)n2)cc1C	-2%	32µM*	28%	14%	-11%	-33%
O=C(CN1CCCCC1)NN(Cc1ccccc1)c1ccccc1	-3%	16µM*	?	-10%	-2%[11.4 µM]	50µM*
Cc1ccc2nc(Cl)nc(-c3ccccc3)c2c1	17%	20%	14%	0%	-6%	1%
O=C(C1CCN(S(=O)(=O)N2CCOCC2)CC1)N1CCN(c2ccc(F)cc2)CC1	·	?	40%	9%	?	-6%
C[C@H](N)C(=O)NCC(=O)N[C@H]1CSSC[C@@H](C(=O)O)NC(=O)[C@H](CO)NC(=O)[C@H]([C@@H](C)O)NC(=O)[C@H](Cc2ccccc2)NC(=O)[C@H]([C@@H](C)O)NC(=O)[C@H](CCCCN)NC(=O)[C@@H](Cc2c[nH]c3ccccc23)NC(=O)[C@H](Cc2ccccc2)NC(=O)[C@H](Cc2ccccc2)NC(=O)[C@H](CC(N)=O)NC(=O)[C@H](CCCCN)NC1=O	·	·	·	8%	·	·
SMILES	L3MBTL1 inh	G9a inh	HP1b chromo inh	Sfp PPTase inh	JMJD2A Tudor inh	BAZ2B inh
CC(=O)Nc1n[nH]c(S(=O)(=O)Cc2ccc(Cl)cc2Cl)n1	-1%	45µM*	-4%	0%	50µM*	?
CC(=O)c1ccc(C#CC(C)(C)O)s1	?	13µM*	36%	3%	-21%	-4%
COc1cc(/C=C2\C(=O)NN(c3ccc(C)cc3)C2=O)cc([N+](=O)[O-])c1O	-18%	14µM*	?	-11%	?	40µM*
CCOc1cccc(-c2cc(C(=O)N3N=C(C)CC3(O)C(F)F)c3ccccc3n2)c1 (centres undefined)	·	9%	24%	8%	-33%	-13%
O=C(c1ccc(S(=O)(=O)N2CCCCC2)cc1)N1CCN(c2ccccc2)CC1	·	-5%[12.7 µM]	14%	2%	-21%	-5%
COc1ccc2c(c1)nc(SCC(=O)C(C)(C)C)n2C	10%	?	-4%	56µM*	?	-7%
CC(C)[C@@H](CC(=O)N[C@@H]1CCNC[C@H]1C(=O)N[C@H](CC(=O)N[C@@H](CCC(=O)O)CC(=O)O)Cc1ccccc1)NC(=O)C[C@H](CO)NC(=O)[C@@H]1CCCC[C@H]1N	·	·	·	-21%	·	·
COc1ccc(NC(C)C(=O)N/N=C/c2c(O)ccc3ccccc23)cc1 (centres undefined)	·	45µM*	50%	17%	-13%	0%
CCCC(=O)NC1=C(Cl)C(=O)c2ccccc2C1=O	·	·	7.1µM*	·	1.8µM*	·
COc1ccc(OCCCn2ccnc2)cc1	·	-50%[2.33 µM]	16µM*	?	0.89µM*	22µM*
Nc1cc(=O)[nH]c(=S)n1-c1ccccc1	·	?	10%	?	-19%	7%
COc1ccc(Cn2c(=O)[nH]c3cc(C(=O)Nc4ccc(N5CCN(C)CC5)cc4)ccc32)cc1	?	45µM*	-38%	-6%	?	?
CCCCCCCCC1OC1CCCCCCCC(=O)O (centres undefined)	·	·	·	13%	·	·
Cc1ccc(/C=C/C(=O)Nc2ccc(Oc3ccccc3)cc2)o1	-7%	11µM*	?	28µM*	-33%	?
COc1ccc(CNC(=O)c2ccc(S(=O)(=O)N3CCOCC3)cc2)cc1	-6%	-23%	25%	·	1%	-2%
CCOc1cc(/C=N/n2c(C)nnc2C)ccc1O	-7%	-2%	37%	20%	-5%	-1%
Cc1ccc(-c2cc(NC(=O)C(C)Oc3ccc(C)c(C)c3)on2)cc1 (centres undefined)	·	40%[59 µM]	101%	·	-6%	45%
O=C1SC(SCc2ccccc2)=N/C1=C\c1ccco1	·	13µM*	?	-21%	56µM*	13µM*
COc1ccc(N2CCN(Cc3csc(C)c3-c3ccc(C)cc3)CC2)cc1	·	11µM*	35µM*	-21%	13µM*	28µM*
Cc1noc2ncnc(Oc3ccc(Cl)cc3Cl)c12	2%[11.4 µM]	5%	11%	15%	56µM*	13%
Cc1noc(C)c1-c1nccc(NCc2ccccc2)n1	·	-49%[0.501 µM]	·	?	·	·
COc1ccnc(CSC(N)=Nc2cccc(C(F)(F)F)c2)c1	?	45µM*	?	?	20µM*	35µM*
